HCMV antiviral = inhibitors of human cytomegalovirus; AID 1259415; activity change, negative = inhibition, % at 57.5 µM; actives 4.5% (n = 410,000); HFF cells, HCMV-luciferase reporter, 72 h; stronger effect = lower value; in the data active = activity change below about -60%; inconclusive = no clear call, values can overlap the other calls; inactive = above about -39%
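Luciferase read-out from HCMV-luciferase-infected HFFs (MOI 1 PFU/cell) 72 h post infection at 37C; compounds added after 16 h cell attachment; activity normalized between buffer-only basal and Salinomycin (10uM) inhibitor controls.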
Pf growth 96h = inhibits malaria parasite growth, 96 h; P. falciparum luciferase reporter growth, 96 h; Potency, µM (titrated, usually from 28.7 µM), for the others: at the top dose activity change, negative = inhibition, usual class: inhibitors; actives 6.9% (n = 320,000); AID 504834; note: potency is the fitted concentration of half-maximal effect
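Delayed-death screen, second-generation endpoint: infected erythrocytes, 2% hematocrit, 0.05% parasitemia final; 96 hours at 37 C, 5% CO2; luciferase detection reagent; luminescence decrease equals reduced growth.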
Pf growth 48h = inhibits P. falciparum growth in the first generation, 48 h; actives 5.9% (n = 310,000); Potency, µM (highest dose often 28.7 µM), without a hit: at the top dose activity change, negative = inhibition, actives largely listed as inhibitors; P. falciparum luciferase growth in erythrocytes, 48 h; note: potency is the fitted concentration of half-maximal effect
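Firefly luciferase activity from engineered P. falciparum reports growth; inhibitors lower the luminescent signal. Cultures contained 2% hematocrit erythrocytes at 0.1% final parasitemia.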
HCV inh = inhibitors of hepatitis C virus infection | AID 651820 | Potency, µM (series often up to 41.8 µM), inactives show at the highest dose activity change, negative = inhibition, actives largely listed as inhibitors | actives 3.4% (n = 340,000) | Huh7.5.1 HCVcc-Cre infection, luciferase reporter, 44 h; note: potency is the fitted concentration of half-maximal effect
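Cells (1,000/well) were plated 4 h before compound, then infected with HCVcc-Cre virus (~0.5 moi). After 44 h further culture, infection was read as luciferase luminescence following a 15 min substrate incubation at room temperature.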
Starred values were filed as active, the others as inactive; ? = inconclusive; . = not tested or not shown; [ ] = remark or other dose. Most compounds without a hit are left out; they make up all but 13% or so of the library. Unless noted, calls come from the whole dose curve; as a rule, active = well fitted inhibition curve with a large enough effect; inconclusive = small, poorly fitted or top-dose-only effect, or another doubt; inactive = no such curve, though single readings can be large or run the other way. % is set by controls: 0 for no effect and ±100 for the full control effect.

SMILES	HCMV antiviral	Pf growth 96h	Pf growth 48h	HCV inh
Cc1ccc(OC(=O)Nc2ccccc2)cc1	-8	68%	10µM*	13%
Cc1cccc(-n2cc(-c3ccccc3)c3c(N4CCOCC4)ncnc32)c1	-18	?	?	3.2µM*
C[C@H]1CCCCO[C@H](CN(C)S(=O)(=O)c2cn(C)cn2)[C@@H](C)CN([C@@H](C)CO)C(=O)c2cc(NS(=O)(=O)c3ccccc3)ccc2O1	-13	.	.	.
CCc1c(C)nc2cc(-c3ccc(OC)c(OC)c3)nn2c1N1CCC(C)CC1	-27	44%	7.4µM*	-9%
Cc1nc2ccc(-c3nc4cc(N)ccc4o3)cc2[nH]1	46	?	?	10µM*
COc1ccc(-n2ncc(Cl)c(Cl)c2=O)cc1	-101*	34%	11%	3.5µM*
COC(=O)C1=C(C)NC(=O)CC1c1cccc(Cl)c1Cl (configuration not stated)	2	?	5.2µM*	5%
COc1cccc(-n2c(SCC(=O)NCCC3=CCCCC3)nc3n[nH]c(C)c3c2=N)c1	-6	?	9.3µM*	?
CCCSc1nnc2[nH]c(=O)cc(C)n12	26	.	.	.
Clc1ccc(-c2cn3ccccc3n2)cc1	87	-70%	463%	-5%
O=C(C1CCN(c2ncnc3c2nc2n3CCCCC2)CC1)N1CCN(c2cccc(Cl)c2)CC1	-91*	-20%	0%	?
COc1ccccc1/C=N/n1c(N)c(S(=O)(=O)c2cccs2)c2nc3ccccc3nc21	-22	.	6.6µM*	-1%
Fc1c(F)c(F)c(/C=N/NC(=S)Nc2cccnc2)c(F)c1F	-81*	?	?	?
COc1ccc(/C=N/Nc2nc(N3CCCC3)nc(N3CCCC3)n2)c(OC)c1OC	8	2%	?	?
CCCCOc1ncnc2c1[nH]c1ccc(F)cc12	-94*	0%	23%	2.8µM*
Cc1cc(C2=CC(C)(c3cc(C)oc3C)Nc3nc(C(F)(F)F)nn32)c(C)o1 (configuration not stated)	.	2%	9.3µM*	.
Cc1cccc(N2CCN(C(=O)C3CCN(S(=O)(=O)c4cccc5nsnc45)CC3)CC2C)c1 (configuration not stated)	?	20%	?	11µM*
COc1cc(C(=S)N2CCOCC2)ccc1OS(=O)(=O)c1ccc(NC(C)=O)cc1	-73*	20%	14%	?
Cc1ccc2cc(/C=N/NC(=O)c3ccc(F)cc3)c(Cl)nc2c1	-20	24%	10%	-18%
COc1cccc(C(=O)NC2CCCc3ccccc32)c1 (configuration not stated)	26	?	-18%	-6%
Cc1ccc(OCc2cc(C(=O)N3CCCCCCC3)no2)cc1C	81	1.7µM*	14%	1%
C#CCOCCOCCOCCNc1nc(N2CCN(C(=O)CCCCCCCCCCNC(=O)[C@H](CCCCN)n3cc(CCO)nn3)CC2)nc(N2CCN(C(=O)CCCCCCCCCCNC(=O)[C@H](CCCCN)n3cc(C[C@@H](C)CC)nn3)CC2)n1	.	?	7.4µM*	11%
CCOC(=O)c1c(C)oc2nc(C)nc(NCc3ccc(OC)cc3)c12	-1	.	.	.
CCOc1ccc(N(CC)C(=O)CSc2n[nH]c(-c3ccccc3)n2)cc1	-6	.	.	.
CCc1cc2c(cc3c(=O)n(CC(=O)NCc4cc(Br)ccc4OC)ncn32)s1	78	.	.	.
SMILES	HCMV antiviral	Pf growth 96h	Pf growth 48h	HCV inh
CCNc1nc(NC(C)CC)nc(ON=C(C)C)n1 (configuration not stated)	?	13µM*	1.5µM*	0%
Cc1nc(-n2nc(C)c(CCC(C)C)c2C)sc1C(=O)Nc1ccc(Cl)cc1	46	.	.	.
Cc1noc(C)c1CN1CCN2C=C(C(=O)NCCCc3ccccc3)OC2=NC1=O	10	.	.	.
COc1ccc(S[C@]2(C(=O)N3CCCC3)CC(=O)N(c3ccc(OC)cc3)[C@@H]2c2ccc(OC)cc2)cc1	-1	.	.	.
CCOC(=O)Nc1ccc2c(CN3CCN(S(=O)(=O)c4ccccc4)CC3)cc(=O)oc2c1	3	6.6µM*	9.3µM*	?
CCn1c(SCc2ccc([N+](=O)[O-])cc2)nnc1C(C)NC(=O)c1ccc(C)cc1 (configuration not stated)	-28	10µM*	-9%	11%
COc1ccc(N2C(=O)CSC23C(=O)N(CC(=O)NC2CCCC2)c2ccccc23)cc1 (configuration not stated)	-23	8.3µM*	-5%	0%
COc1ccc(NC(=O)c2sc3nc[nH]c(=O)c3c2C)cc1Cl	80	.	.	.
CC1=CC(=C2C(=O)c3ccccc3C2=O)C=C(C)N1C	16	-3%	132%	11%
O=C(Nc1cc(F)ccc1F)N1CCC(CN2CCOCC2)CC1	36	.	.	.
COC(=O)c1cc2occc2n1Cc1nc(-c2cccc(Cl)c2)oc1C	-2	?	1%	-8%[8.37 µM]
COc1ccccc1OCC(=O)N(Cc1ccc(N(C)C)cc1)CC1CCCO1 (configuration not stated)	-2	.	.	.
COCCn1c(-c2ccccc2)c(C)n2c3c(=O)n(C)c(=O)n(C)c3nc12	-34	.	.	.
CCOC1=C2CN(S(=O)(=O)c3ccc(C)cc3)CC[C@@H]2N(S(=O)(=O)c2ccc(C)cc2)[C@H](c2ccccc2)C1	7	.	.	.
CCCC(=O)NC1CCCc2c1cnn2-c1ccc(C)c(C)c1 (configuration not stated)	-24	3.3µM*	7%	-20%
Cc1ccc(S(=O)(=O)n2ccc3c(OCCOCCSCC(NC(=O)OC(C)(C)C)C(=O)O)cccc32)cc1 (configuration not stated)	-2	9.3µM*	?	-26%
S=C(N/N=C/c1ccccc1Cl)Nc1ccccc1	6	?	?	-5%
CNc1nc(SCc2ccc(C)cc2)nc2c1CCCC2	-32	13µM*	7.4µM*	?
CC(C)(C)NC(=O)N1CCCN(c2ccc(C(F)(F)F)cn2)CC1	2	-12%	-22%	?
CCN(CC)CCCNC(=O)c1c2c(nc3ccccc13)C(=O)N(C1CCCCC1)C2	-3	.	.	.
Cc1ccc2c(c1)N(C(=O)CCC(=O)N1CCN(c3ccccn3)CC1)CC(C)O2 (configuration not stated)	-71*	?	-30%	-10%
Cc1ccc2oc(C(=O)Nc3c(C(=O)Nc4ccccc4)oc4ccccc34)cc(=O)c2c1	10	.	.	.
COc1ccccc1NS(=O)(=O)c1cc(NC(=O)c2ccccc2[N+](=O)[O-])ccc1N1CCOCC1	-24	.	.	?
Cc1ccccc1CSc1nc2cccnc2n1Cc1ccc(C(=O)NC2CC2)cc1	-3	.	.	.
Cn1c(=O)n(C)c2cc(/C=N/NC(=O)c3ccc(Cl)cc3)ccc21	-8	2%	-16%	-3%
Nc1nc(N)nc(-c2cc(Cl)ccc2Cl)n1	11	8.5µM*	-5%	16%
CCc1ccc(NC(=O)Cc2ccc(-n3cccc3)cc2)cc1	-11	2.1µM*	20%	7%
CCOC(=O)c1c(C)n(-c2ccc(F)cc2)c2ccc(O)cc12	.	6%	2.6µM*	8.9µM*
COc1ccccc1NC(=S)N(CCCN(C)C)Cc1cc2cc3c(cc2[nH]c1=O)OCO3	21	4%	-20%	-19%
CCn1nc(-c2ccccc2)c(-c2ccccc2)c(C(=O)Nc2ccccc2C#N)c1=O	7	.	.	.
